The text below walks through data of PubChem BioAssay (NCATS).

Records with an inconclusive call do not appear. Active and inactive are the calls of the source. Calls come from the whole dose curve; as a rule, active = well fitted cell-killing curve with a large enough effect; inconclusive = small, poorly fitted or top-dose-only effect, or effect the other way; inactive = no such curve, though single readings can be large or run the other way.
Potency is the fitted concentration of half-maximal effect.

This assay in a line: Viability qHTS for spleen associated tyrosine kinase inhibitor (SYKi) drug resistant MV4-11 cells (AID 1963824). Note: nearly all actives have a fitted effect of over 35% in size. As to conditions: SYKi-resistant MV4-11 viability, CellTiter-Glo, 72 h; series mostly up to 45 µM. A digest of the protocol: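 SYK-inhibitor-resistant MV4-11 AML cells were seeded at 500 per well onto compound and cultured 72 hours (37 °C, 5% CO2). CellTiter-Glo was then added, and after 10 min at room temperature, luminescence gave viability.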
Background: Quantitative high-throughput screening tests each substance at several concentrations.
As for `CN(CCOc1ccc(-c2ccc3c(c2)OCO3)cc1C(C)(C)C)CC(=O)O`, the Potency is 16.6 µM (active).
On to `CO[C@H]1/C=C/[C@@](C)(O)/C=C/C(=O)O[C@H](C)[C@@H](C)CC/C=C/1C`, for which the Potency was 12.8 µM (active).
Take `C[C@]12CC/C(=N\OCC(=O)O)C=C1CC[C@@H]1[C@@H]2[C@@H](O)C[C@@]2(C)[C@H]1CC[C@]2(O)C(=O)CO`: the Potency entry was “inactive”.
The figure for `C=C1CCN([C@H](C)[C@](O)(Cn2cncn2)c2ccc(F)cc2F)CC1` is 14.6 µM (active).
With `Cc1cccc(N(C)C(=S)Oc2ccc3c(c2)CCC3)c1` the figure was 18.4 µM (active); with `CCOc1ccc2nc(SCCN3CCOCC3)[nH]c2c1`, “inactive”.
The entry for `COC(=O)C1=CO[C@@H](O[C@@H]2O[C@H](CO)[C@@H](O)[C@H](O)[C@H]2O)[C@@H]2[C@@](C)(O)[C@@H](O)C[C@]12O` is “inactive”; for `CC(C)Oc1ccc(-c2cnc3c(-c4ccnc5ccccc45)cnn3c2)cc1` it is 4.11 µM (active); for `O=C(C1OC1/C=C/c1ccc2c(c1)OCO2)N1CCCCC1` (stereo not given) it is “inactive”.
Regarding `Fc1ccc2c(CCNCc3cccc(OCC(F)(F)C(F)F)c3)c[nH]c2c1`, the Potency is 16.4 µM (active).
The entry for `COC(=O)c1ccc(O[C@@H]2O[C@H](CO)[C@@H](O)[C@H](O)[C@H]2O)c(OC)c1` is “inactive”; for `CN(C(=O)CNC(=O)/C=C/c1cccc(Cl)c1)C1CCS(=O)(=O)CC1` it is 0.468 µM (active); for `Cn1c(=O)c2c(ncn2Cc2ccc(C(C)(C)C)cc2)n(C)c1=O` it is 1.16 µM (active).
In the case of `CCN(Cc1cc(Nc2nc(C)cn3c(-c4cn[nH]c4)cnc23)sn1)C(C)(C)CO`, the Potency was 0.0082 µM (active).
On to `CC(C)CC1NC(=O)C(C)NC(=O)C(CC(C)C)OC(=O)CCCNC1=O` (stereo not given), for which the Potency entry was “inactive”.
The figure for `CC[C@H]1OC(=O)[C@](C)(F)C(=O)[C@H](C)[C@@H](O[C@@H]2O[C@H](C)C[C@H](N(C)C)[C@H]2O)[C@](C)(OC)C[C@@H](C)C(=O)[C@@H](C)[C@H]2N(CCCCn3cc(-c4cccc(N)c4)nn3)C(=O)O[C@]12C` is 10.3 µM (active); for `COC(=O)C1=CO[C@@H](O[C@@H]2O[C@H](CO)[C@@H](O)[C@H](O)[C@H]2O)[C@@H]2[C@@H](C)[C@@H](O)C(O)[C@H]12` (stereo not given in full) it is “inactive”; for `Cn1nccc1-c1ccccc1Oc1ccc(S(=O)(=O)Nc2nccs2)cc1C#N` it is 13 µM (active).
The entry for `CC1(C)NC2N(C1=O)c1ccccc1C2(O)CC(C(=O)O)n1cnc2ccccc2c1=O` (stereo not given) is “inactive”; for `CC(C)=CCC/C(C)=C/CC/C(C)=C/CC[C@]1(C)CCc2cc(O)cc(C)c2O1` it is “inactive”.
In the case of `c1ccc(Nc2nc3c(s2)CCCc2[nH]ncc2-3)nc1`, the Potency is 14.6 µM (active).
Take `COc1cc(CN(CCN)C(=O)c2cccs2)ccc1OCc1ccccc1`: the Potency was 16.4 µM (active).
With `O=C(CCO[C@@H]1O[C@H](CO)[C@@H](O)[C@H](O)[C@H]1O)c1ccc(O)cc1` the entry was “inactive”.
As for `COc1nc2ccc(Br)cc2cc1[C@@H](c1ccccc1)[C@@](O)(CCN(C)C)c1cccc2ccccc12`, the Potency was 9.2 µM (active).
`COc1ccc([C@@]2(O)c3c(ccc4c3OC(C)(CCC=C(C)C)C=C4)NC(=O)[C@@H]2OC)cc1` (stereo not given in full): the Potency entry was “inactive”.
With `C=C1CC2C(C)(CCC(=O)O)C(C(C)(C)O)CCC2(C)C2C(=O)OC(C)(C(=O)OC)C(=O)C12C` (stereo not given) the entry was “inactive”.
With `Cn1cc(S(=O)(=O)c2ccc(Cl)cc2)c2cccc(N3CCNCC3)c21` the figure was 13 µM (active).
As for `C=C(CO)C(=O)O[C@H]1C[C@@]23O[C@@H]2CC/C(=C/[C@H]2OC(=O)C(=C)[C@H]12)CO[C@H]3O`, the Potency is 11.4 µM (active).
As for `CN(C)CC1CCn2cc(c3ccccc32)C2=C(C(=O)NC2=O)c2cn(c3ccccc23)CCO1` (stereo not given), the Potency is 0.411 µM (active).
The entry for `C=C(C(=O)O)[C@@H]1CC=C2CCC[C@H](C)[C@@]2(C)C1` is “inactive”.
